# Experimental data reported in the antibiotic and cytotoxicity screens of Wong et al. (2023).
# The campaign covered roughly 39,000 compounds. About 3,300 (8.5%) were called active. Only a selection was taken, and actives are over-represented in it overall.
# Test system: HepG2
# Experiment: cytotoxicity call (relative viability < 0.9)
# Details: 10 µM
row,SMILES,cytotoxicity call
1,CCCN(C)C[C@H]1OCCCC[C@H](C)Oc2ccc(NS(=O)(=O)c3ccc(Cl)cc3)cc2C(=O)N([C@H](C)CO)C[C@H]1C,inactive
2,C[C@@H]1CN([C@H](C)CO)C(=O)Cc2cc(NC(=O)Nc3cccc4ccccc34)ccc2O[C@H]1CN(C)C(=O)NC1CCCCC1,inactive
3,c1ccc(CCNc2ccnc3cc4ccccc4cc23)cc1,active
4,C[C@@H]1CCCCO[C@@H](CN(C)C(=O)Nc2ccc(F)cc2)[C@@H](C)CN([C@H](C)CO)C(=O)c2cc(NS(=O)(=O)c3ccc(Cl)cc3)ccc2O1,inactive
5,O=C(C[C@H]1C[C@H]2c3cc(NC(=O)NC4CCCC4)ccc3O[C@H]2[C@H](CO)O1)NCc1ccc(-c2ccccc2)cc1,inactive
6,C[C@@H]1CN([C@@H](C)CO)C(=O)Cc2cc(NS(C)(=O)=O)ccc2O[C@@H]1CN(C)S(=O)(=O)c1cccs1,inactive
7,C[C@@H]1CN([C@@H](C)CO)C(=O)c2cc(NC(=O)Nc3ccc(F)cc3)ccc2O[C@@H]1CN(C)CC1CCCCC1,inactive
8,COC(=O)C1(C)CCCC2(C)c3ccc(O)c(C(C)C)c3CCC12 (centres undefined),active
9,CN(CC(=O)Nc1cccc(S(=O)(=O)N2CCOCC2)c1)CC(=O)Nc1ccc(Cl)c(C(F)(F)F)c1,inactive
10,C=CCC[C@H](Cc1ccc(F)cc1)C(=O)OC[C@@H](NC(=O)[C@H](CC=C)CC(=O)N(CCO)Cc1ccccc1)c1ccccc1,inactive
11,COc1ccccc1C(=O)Nc1ccc2c(c1)C(=O)N(C)[C@@H]1CC[C@H](CC(=O)NCc3ccc(Cl)c(Cl)c3)O[C@@H]1CO2,inactive
12,C[C@H](CO)N1C[C@H](C)[C@@H](CN(C)Cc2ccc(Cl)c(Cl)c2)Oc2ccc(NS(=O)(=O)c3ccc(F)cc3)cc2C1=O,inactive
13,CNC1CCC(c2ccc(Cl)c(Cl)c2)c2ccccc21.Cl (centres undefined),active
14,C[C@@H]1CCCCO[C@H](CN(C)C(=O)c2ccccc2)[C@@H](C)CN([C@@H](C)CO)C(=O)c2cc(NC(=O)Nc3ccc4c(c3)OCO4)ccc2O1,inactive
15,C[C@@H]1CN([C@@H](C)CO)C(=O)Cc2cc(NC(=O)Nc3ccc(F)cc3)ccc2O[C@H]1CN(C)Cc1ccc(C(F)(F)F)cc1,active
16,C[C@@H]1CN([C@@H](C)CO)C(=O)c2cccc(N(C)C)c2O[C@@H]1CN(C)S(=O)(=O)c1ccc(Cl)cc1,inactive
17,Cc1ccc(S(=O)(=O)Nc2ccc3c(c2)C(=O)N([C@H](C)CO)C[C@H](C)[C@@H](CN(C)Cc2ccc(C(F)(F)F)cc2)OCCCC[C@@H](C)O3)cc1,inactive
18,C[C@H](CO)N1C[C@H](C)[C@@H](CN(C)C(=O)NC2CCCCC2)OCCCC[C@H](C)Oc2ccc(NC(=O)Nc3ccc(C(F)(F)F)cc3)cc2C1=O,inactive
19,C[C@H]1CCCCO[C@@H](CN(C)C(=O)Nc2ccc(C(F)(F)F)cc2)[C@@H](C)CN([C@@H](C)CO)C(=O)c2cc(NC(=O)c3ccccc3)ccc2O1,inactive
20,COC(=O)c1cn(C)cn1,inactive
21,C[C@@H]1CCCCO[C@@H](CN(C)S(=O)(=O)c2cccs2)[C@@H](C)CN([C@H](C)CO)C(=O)c2cc(NC(=O)Nc3ccc(C(F)(F)F)cc3)ccc2O1,inactive
22,C[C@H](CO)N1C[C@H](C)[C@@H](CN(C)Cc2ccc(Cl)c(Cl)c2)Oc2ccc(NC(=O)Nc3ccccc3)cc2C1=O,inactive
23,C[C@@H]1CN([C@H](C)CO)C(=O)Cc2cc(NC(=O)Nc3cccc4ccccc34)ccc2O[C@@H]1CN(C)Cc1ccc(C(=O)O)cc1,inactive
24,CN1CCN(C(=O)C[C@@H]2CC[C@@H](NC(=O)Cc3ccccn3)[C@@H](CO)O2)CC1,inactive
25,COCC(=O)Nc1ccc2c(c1)OC[C@H](C)N(Cc1ccccc1OC)C[C@H](C)[C@@H](OC)CN(C)C2=O,inactive

row,SMILES,cytotoxicity call
1,COC(=O)[C@@H]1[C@@H](c2ccc(OC)cc2)[C@H](C(=O)OC)S(=O)(=O)CS1(=O)=O,active
2,C[C@H]1CN([C@@H](C)CO)C(=O)c2ccccc2-c2ccccc2CO[C@@H]1CN(C)Cc1ccc(Cl)c(Cl)c1,inactive
3,C[C@H](CO)N1C[C@H](C)[C@H](CN(C)CC2CCCCC2)Oc2ccc(NC(=O)Nc3cccc4ccccc34)cc2C1=O,inactive
4,C[C@H](CO)N1C[C@H](C)[C@H](CN(C)C(=O)c2ccc3c(c2)OCO3)Oc2ncc(C3=CCCC3)cc2C1=O,inactive
5,COc1ccc(S(=O)(=O)N(C)C[C@H]2Oc3ccc(NS(=O)(=O)c4cccs4)cc3C(=O)N([C@H](C)CO)C[C@H]2C)cc1,inactive
6,C[C@@H]1CCCCO[C@H](CN(C)S(=O)(=O)c2ccc(Cl)cc2)[C@H](C)CN([C@H](C)CO)C(=O)c2cc(NC(=O)NC3CCCCC3)ccc2O1,active
7,C[C@H]1CCCCO[C@@H](CN(C)C(=O)Nc2cccc3ccccc23)[C@@H](C)CN([C@@H](C)CO)C(=O)c2cc(NS(=O)(=O)c3ccc(Cl)cc3)ccc2O1,inactive
8,COc1ccccc1C#Cc1ccc2c(c1)O[C@H](CN(C)Cc1cccnc1)[C@@H](C)CN([C@H](C)CO)S2(=O)=O,active
9,C[C@@H]1CN([C@H](C)CO)S(=O)(=O)c2ccc(-c3cncnc3)cc2O[C@@H]1CN(C)C(=O)Cc1cccnc1,inactive
10,CC(C)NC(=O)N(C)C[C@@H]1OCc2cnnn2CCCC(=O)N([C@H](C)CO)C[C@H]1C,inactive
11,C[C@@H]1CN([C@H](C)CO)C(=O)c2cc(NS(=O)(=O)c3ccccc3)ccc2O[C@@H](C)CCCCO[C@@H]1CN(C)Cc1ccc(C(F)(F)F)cc1,inactive
12,Cc1ccc(S(=O)(=O)N(C)C[C@H]2Oc3ccc(NC(=O)Nc4ccc(C(F)(F)F)cc4)cc3C(=O)N([C@H](C)CO)C[C@@H]2C)cc1,inactive
13,C[C@H]1CN([C@@H](C)CO)C(=O)c2cc(NC(=O)C3CC3)ccc2O[C@H]1CN(C)S(=O)(=O)c1cn(C)cn1,inactive
14,Cc1noc(C)c1S(=O)(=O)N(C)C[C@H]1OCCCC[C@@H](C)Oc2ccc(N(C)C)cc2C(=O)N([C@@H](C)CO)C[C@@H]1C,inactive
15,C[C@@H]1CN([C@H](C)CO)C(=O)Cc2cc(NC(=O)Cn3cnnn3)ccc2O[C@H]1CN(C)Cc1ccc2c(c1)OCO2,inactive
16,C[C@H](CO)N1C[C@H](C)[C@@H](CN(C)Cc2ccc(C(F)(F)F)cc2)OCCCC[C@H](C)Oc2ccc(NC(=O)NC3CCCCC3)cc2C1=O,active
17,Cc1ccc(S(=O)(=O)N(C)C[C@H]2Oc3c(NC(=O)Nc4cccc5ccccc45)cccc3C(=O)N([C@@H](C)CO)C[C@H]2C)cc1,inactive
18,Cl.Clc1ccc2c(c1)CCc1cccnc1C2=C1CCNCC1,active
19,CCOC(=O)c1cc2c(c(-c3cccc(Br)c3)n1)[C@@H](CCOC)N([S@](=O)C(C)(C)C)C2,inactive
20,C[C@@H]1CCCCO[C@H](CN(C)Cc2ccncc2)[C@@H](C)CN([C@H](C)CO)C(=O)c2cc(NC(=O)Nc3ccc(C(F)(F)F)cc3)ccc2O1,inactive
21,C[C@H](CO)N1C[C@H](C)[C@H](CN(C)Cc2ccc(F)cc2)Oc2cc(C#CCN(C)C)ccc2S1(=O)=O,active
22,COCCOC(=O)N1C(=O)[C@@]2(c3ccccc31)[C@H](C(=O)N1CCc3cc(OC)c(OC)cc3C1)[C@H]1C(=O)O[C@H](c3ccccc3)[C@H](c3ccccc3)N1[C@@H]2c1ccc(O)cc1,inactive
23,C[C@@H]1CN([C@@H](C)CO)C(=O)c2cc(NS(=O)(=O)c3cn(C)cn3)ccc2O[C@@H](C)CCCCO[C@H]1CN(C)C(=O)Nc1cccc2ccccc12,inactive
24,C[C@@H]1CCCCO[C@H](CN(C)C(=O)NC2CCCCC2)[C@H](C)CN([C@@H](C)CO)C(=O)c2cc(NS(=O)(=O)c3ccc(Cl)cc3)ccc2O1,inactive
25,COc1ccc(CN2C[C@@H](C)[C@H](OC)CN(C)C(=O)c3ccc(NC(=O)c4nc5ccccc5s4)cc3OC[C@H]2C)cc1,inactive
